# Only some compounds are listed: those with a hit (about 8.8% of all), similar ones and a draw of the others.
# HT1080 IDH1KD tx = toxicity to HT-1080 IDH1 knockdown cells (counter line) | hit rate 2% among 360,000 | HT-1080 IDH1 knockdown viability, ATP luminescence, 48 h | Potency, µM (series often up to 46.1 µM), usual class: cytotoxic
#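 CellTiter-Glo luminescence after 48 h compound exposure at 37 degrees C of IDH1-knockdown HT-1080 cells in 5% FBS RPMI. %Activity scaled between DMSO wells and cell-free media wells, with curves fitted and assigned curve classes.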
# IL1B secr inh = inflammasome signaling inhibition, IL-1 beta readout. THP-1 LPS/ATP IL-1B secretion, AlphaLISA, 16 h; stronger effect = lower value. activity change, % at 57.5 µM. hit rate 4.7% among 360,000. AID 743279; in the data active = activity change below about -50%; inconclusive = mostly about -30% to -49%
#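 THP-1 cells pretreated 1 hr with compounds (up to 57.5 uM final), then stimulated with LPS (250 ng/mL final) plus ATP (1.25 mM final); secreted IL-1B measured by AlphaLISA after 16 hr, decreased signal indicating inhibition.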
# KB-V1 cytotox = KB-V1 MDR subline cytotoxicity | KB-V1 MDR cells viability, CellTiter-Glo, 72 h | Potency, µM (series often up to 46.1 µM), usual class: cytotoxic | hit rate 3.4% among 400,000; also: nearly all actives have a fitted effect of over 60% in size
#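 KB-V1 MDR subline cells in DMEM (phenol-red free, 10% FBS) exposed to compounds in qHTS concentration series for 72 h at 37 degrees C. Viability read by CellTiter-Glo luminescence; concentration-effect curves fitted after normalization and correction.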
# KB-3-1 cytotox = KB-3-1 parental cell cytotoxicity | KB-3-1 viability, CellTiter-Glo ATP luminescence, 72 h | Potency, µM (top dose mostly 46.1 µM), actives largely listed as cytotoxic | hit rate 1.4% among 400,000; also: nearly all actives have a fitted effect of over 60% in size
#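 Parental KB-3-1 adenocarcinoma cells in phenol-red-free DMEM with 10% FBS were pin-treated with compounds at several concentrations, incubated 72 h at 37 °C, and viability read by CellTiter-Glo luminescence; concentration-effect curves were fitted after normalization.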
# HT1080NT lethal = kills 2HG-producing HT-1080-NT fibrosarcoma cells; Potency, µM (series often up to 46.1 µM), actives largely listed as cytotoxic; hit rate 1.6% among 360,000; HT-1080-NT fibrosarcoma viability, CellTiter-Glo ATP luminescence, 48 h; AID 686970;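 also: NT is the 2HG producing partner of a matched IDH1 knockdown line; nearly all actives have a fitted effect of over 55% in size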
#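 750 cells/well, RPMI + 5% FBS; 2 h settle, compound pin-transfer, 48 h at 37 degrees C. CellTiter-Glo 10 min RT, luminescence. Normalized to DMSO and media-only wells.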
# A number is an active result; i = inactive; ? = inconclusive; nt = not tested or not shown. Unless noted, calls follow the shape of the dose curve; as a rule, active = well fitted curve in the direction sought with a large enough effect; inconclusive = small, poorly fitted or top-dose-only effect, or another doubt; inactive = no such curve, though single readings can be large; an effect the other way counts as inactive or inconclusive.
SMILES,HT1080 IDH1KD tx,IL1B secr inh,KB-V1 cytotox,KB-3-1 cytotox,HT1080NT lethal
COc1cccc(Cn2ncc3c4sc(SC)cc4n(C)c3c2=O)c1,nt,nt,i,i,nt
Cc1ccc(C(=O)Nc2ncc([N+](=O)[O-])s2)cc1,23.1µM,-66.9,i,?,18.4µM
COCC(=O)OC1CCn2c1nc1c2C(=O)C(C)=C(NC(C)=O)C1=O (stereo unspecified),4.61µM,i,i,?,7.31µM
Cc1noc2ncnc(NCCc3ccccc3)c12,nt,nt,i,?,nt
COC(=O)c1ccccc1-c1c2ccc(=N)cc-2oc2cc(N)ccc12,10µM,-92,i,1.3µM,6.5µM
Cn1nc(-c2ccncc2)nc2c(=O)n(C)c(=O)nc1-2,nt,nt,?,1.8µM,nt
Cc1ccc(NC2=C(Cl)C(=O)OC2OC(=O)c2ccc(C)cc2)cc1 (stereo unspecified),i,-101.5,?,i,i
Cc1ccccc1NC(=O)Nc1nc(C(N)Cc2ccccc2)cs1 (stereo unspecified),?,-56.4,i,i,23.1µM
CC(NC(=O)c1ccccc1)C(=O)OCC(=O)c1c(N)n(C)c(=O)n(C)c1=O (stereo unspecified),i,i,i,i,i
CCOC(=O)c1c(NC(=O)CN2C(=O)NC(C)(c3ccccc3)C2=O)sc(C)c1C (stereo unspecified),?,i,16µM,16µM,?
CCOC(=O)c1ccc(N2C(=O)c3n[nH]c(C)c3C2c2ccc(OC)cc2)cc1 (stereo unspecified),?,i,5.2µM,i,?
COc1ccc(-c2cc([C@H]3[C@H]4C=CC[C@@H](C)[C@@H]4C(=O)N3Cc3ccccc3)ccc2F)cc1OC,i,i,?,16.4µM,i
O=C(OCC(=O)N1CCCC1)c1c[nH]c2ccccc12,i,i,i,i,i
CCn1ncc(Br)c1C(=O)Nc1ccc2c(c1)OCCO2,i,i,20.6µM,?,i
COc1ccc(CNC(=O)CCSCc2cccc(Cl)c2)c(OC)c1,i,i,i,i,i
COC(=O)c1cn(NC(=O)Cc2ccc(Cl)c(Cl)c2)c(=O)c2ccccc12,i,i,i,i,i
Cc1n[nH]c(C)c1S(=O)(=O)N1CCCC(C(=O)N2CCN(c3ccc(Cl)cc3)CC2)C1 (stereo unspecified),?,i,?,i,i
Cn1c(=O)cc(SCC(=O)NCCc2ccc(Cl)cc2)c2cc(Cl)ccc21,nt,nt,i,i,nt
CC1(Cc2ccc(OC(F)(F)F)cc2)C(=O)Nc2ccc(S(=O)(=O)NC3CCCCC3)cc21 (stereo unspecified),12µM,-72,?,?,13µM
Cn1c(SCC(=O)N(Cc2ccccc2)C(C)(C)C)nc2ccccc21,?,i,21µM,i,i
COc1ccc(NC(=O)Cn2ncc(Cl)c(Cl)c2=O)cc1S(=O)(=O)N1CCOCC1,21µM,-54,i,i,i
CCOC(=O)c1c(C)[nH]c(C)c1C(=O)COC(=O)/C=C/c1cccc(F)c1,i,i,i,i,i
CC(C)(C)n1nnnc1C(c1cc2cc3c(cc2[nH]c1=O)OCCO3)N1CCSCC1 (stereo unspecified),i,-51,i,i,i
COc1ccc(-c2cc3cc(-c4cc(OC)c(OC)c(OC)c4)ccc3o2)cc1,i,i,i,i,i
CCOc1ccccc1N1CCN(C(=O)c2cc3ccccc3cc2OC)CC1,5.2µM,i,16µM,3.7µM,?
SMILES,HT1080 IDH1KD tx,IL1B secr inh,KB-V1 cytotox,KB-3-1 cytotox,HT1080NT lethal
CCC(C)(C)NC(=O)CN(CCc1cccc(C)c1)C(=O)c1csnn1,i,i,i,i,i
CCOc1ccc(/C=N/NC(=O)c2ccccc2NC(=O)c2ccc(OC)cc2)cc1,i,i,i,i,i
CC(C)OCCCNC(=O)CN1C(=O)/C(=C/c2ccccc2)Sc2ccccc21,i,i,?,i,i
CC(=O)c1c(C)[nH]c(C(=O)OCc2ccccc2F)c1C,i,i,4.6µM,i,i
CCOc1ccccc1NC(=O)CCC(=O)Nc1nnc(C2CCCCC2)s1,i,i,i,i,i
N#CC1CCN(C(=O)c2ccc3c(Cl)c4c(nc3c2)CCCC4)CC1,i,-66,?,i,i

# Screens (PubChem BioAssay)
